Shown are actives, neighbours in structure and some others; about 1.4% of the full set was active somewhere.
TNF necrop inh: TNF-alpha cell death inhibition in Jurkat FADD-/- cells. Jurkat FADD-/- TNF necroptosis rescue, ATP luminescence, 24 h; 0 = TNF only, 100 = no-TNF cells. activation (protection from cell death), % at 10 µM. 220,000 compounds, 0.068% hits;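 active means activation, meaning protection from cell death, of at least 50% relative to plate controls; inactive means activation below 50%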;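 further: necroptosis triggered by 40 ng/mL TNF-alpha added together with compound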
HSV replic up: HSV replication enhancement; maximum fold increase; HSV replication augmentation in cells, fold increase; 220,000 compounds, 0.005% hits; in the data active means maximum fold increase above about 1.5; tested in PC3 cells
V-ATPase pHluor: alters yeast V-ATPase proton transport; S. cerevisiae, pHLuorin cytosolic pH fluorescence; response, % at 10 µM; 350,000 compounds, 0.37% hits; AID 504577; in the data active means response mostly above about 7.3%, no sharp cut-off; inactive means mostly below about 5.4%; further: actives read high
zVAD death inh: L929 zVAD cell death inhibition; L929 zVAD necroptosis rescue, ATP luminescence, 24 h; with zVAD 60 µM; viability rescue, % at 10 µM; 220,000 compounds, 0.38% hits; AID 1377;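 active means activation, scaled between plate controls, above about 75%, limit read from the data; inactive means activation under that limit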;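 further: 0% = zVAD with DMSO and 100% = DMSO alone without zVAD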
Wee1 degr inh: inhibitors of human Wee1 degradation. P30291. HeLa Luc-Wee1K328M stability, luciferase luminescence; 100% = proteasome inhibitor MG132 effect. reporter increase, % at 5 µM. 220,000 compounds, 1.2% hits. AID 1321;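 active means activation above the mean of all tested compounds plus 3 SD, set per screening run, cut at about 8.8% in these data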;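 further: cells exposed to compound for 20 h before luminescence read; 0% = DMSO alone and 100% = MG132 at 30 µM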
Target sequence (P30291 whole entry K328M): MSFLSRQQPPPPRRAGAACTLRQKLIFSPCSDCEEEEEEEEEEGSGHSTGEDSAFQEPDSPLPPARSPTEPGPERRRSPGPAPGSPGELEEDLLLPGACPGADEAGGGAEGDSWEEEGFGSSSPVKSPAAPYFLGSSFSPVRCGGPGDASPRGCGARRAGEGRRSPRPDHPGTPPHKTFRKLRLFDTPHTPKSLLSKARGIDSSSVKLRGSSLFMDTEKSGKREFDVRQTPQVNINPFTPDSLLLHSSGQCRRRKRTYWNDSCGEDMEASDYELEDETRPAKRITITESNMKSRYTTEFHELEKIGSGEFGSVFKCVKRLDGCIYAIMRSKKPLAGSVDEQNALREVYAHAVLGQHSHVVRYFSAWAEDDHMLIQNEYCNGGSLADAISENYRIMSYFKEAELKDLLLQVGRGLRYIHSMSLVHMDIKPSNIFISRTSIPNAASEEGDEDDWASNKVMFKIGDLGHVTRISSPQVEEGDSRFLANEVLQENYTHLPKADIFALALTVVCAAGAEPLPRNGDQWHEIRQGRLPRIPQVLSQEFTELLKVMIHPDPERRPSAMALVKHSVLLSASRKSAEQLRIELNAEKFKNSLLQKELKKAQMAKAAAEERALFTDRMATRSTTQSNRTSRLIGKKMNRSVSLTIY
Active calls of the source: *; i = inactive; . = no result shown; ! = a repeat was not active.

SMILES	TNF necrop inh	HSV replic up	V-ATPase pHluor	zVAD death inh	Wee1 degr inh
CC(=O)Nc1ccc(S(=O)(=O)N2CCN(c3ccc(C)c(Cl)c3)CC2)cc1	1	i	17*	0	2
CC(=O)OCC(=O)[C@@]12OC(C)(C)O[C@@H]1C[C@H]1[C@@H]3C[C@H](F)C4=CC(=O)C=C[C@]4(C)[C@@]3(F)[C@@H](O)C[C@@]12C	-1	i	.	59	11*
CCCCCn1c(CN2CCCCC2CC)nc2c1c(=O)n(C)c(=O)n2C (stereo not drawn)	1	i	-1	0	11*
OCC1(CCc2ccccc2)CCN(Cc2cc(Cl)ccc2O)CC1	1	i	-3	2	-2
NNc1nc2sc3c(c2c(=O)n1Cc1ccccc1)CCC3	90*	i	-1	3	-3
COc1ccccc1-n1cnnc1SCC(=O)Nc1cccnc1Cl	0	i	-2	2	0
COc1ccc(CC(NC(C)=O)C(=O)NC2CCN(c3nc(C)cc(C)c3C#N)CC2)c(OC)c1 (stereo not drawn)	0	i	-5	3	9.4*
C/C(=N\NC(=O)c1nnn(-c2nonc2N)c1C(C)C)c1ccc2ccccc2c1	.	.	1	.	.
Cc1cc(C)n(CC(=O)N/N=C/c2ccco2)n1	-1	i	-2	0	9.2*
O=C(N/N=C/C=C/c1ccccc1)NC1CCCCC1	-1	i	-1	46	-2
COc1ccc(OC)c(NS(=O)(=O)c2ccc(Br)s2)c1	-4	i	.	2	9.0*
CC(C)(C)C(=O)Nc1ccc(-c2csnn2)cc1	3	i	5	1	11*
CC(C)OC(=O)CCCCCN1C(=O)CSC1=S	-1	i	3	0	9.0*
COc1ccc(S(=O)(=O)N2CCN(c3cnccn3)CC2)cc1OC	.	.	16*	.	.
COc1ccccc1N1CCN(C(=O)c2ccc(CS(=O)(=O)c3ccccc3OC)o2)CC1	-3	i	-2	2	9.8*
CC(NC(=O)c1ccco1)C12CC3CC(CC(C3)C1)C2 (stereo not drawn)	.	.	-1	.	.
CCO[C@H]1OC(C(N)=O)=C[C@@H](c2coc3ccccc3c2=O)[C@@H]1CCCO	-1	i	-3	0	9.2*
Cc1ccc2nc(-c3ccc(NC(=O)CN4CCN(C(=O)c5ccco5)CC4)cc3)sc2c1	0	i	-7	3	11*
O=S(=O)(c1ccc(NCCCO)nc1)N1CCOCC1	.	.	-2	.	.
CS(=O)(=O)N1CCN=C1SCc1ccc([N+](=O)[O-])cc1	2	i	3	1	9.1*
O=C(CCc1ccccc1)Nc1ccccc1OC(=O)c1ccccc1	.	.	-2	.	.
O=C(/C=C/c1c(F)cccc1Cl)c1ccc(O)cc1	-4	i	-56	2	11*
Cc1ccc(N(C(=O)Nc2ccccc2)C2=NCC(C)S2)cc1 (stereo not drawn)	3	i	1	1	-1
COC(=O)[C@]1(Cc2ccccc2)N[C@H](CN(C)C(=O)Nc2ccc(Cl)cc2)[C@@H]2C(=O)N(C)C(=O)[C@@H]21	.	.	1	.	.
O=C(NC1CCCCC1)C(c1ccc(F)cc1)N(Cc1ccco1)C(=O)Cn1nnc2ccccc21 (stereo not drawn)	-2	i	2	0	-1
SMILES	TNF necrop inh	HSV replic up	V-ATPase pHluor	zVAD death inh	Wee1 degr inh
CC(C)(COC(=O)c1ccccc1)N1CC2CCC(C1)O2	.	.	19*	.	.
COc1cccc(NCc2cc(=O)oc3cc(-c4ccccc4)c(O)cc23)c1	2	i	21*	2	3
COc1ccccc1CNC(=O)Cc1c[nH]c2ccccc12	.	.	13*	.	.
O=C(CCCc1ccccc1)NCCS(=O)(=O)N1CCN(c2ccccc2F)CC1	.	.	-3	.	.
O=C(O)CCC(=O)N1CCN(c2ncccn2)CC1	0	i	0	0	3
Cc1ccc(C(=O)Nc2nnc(-c3ccncc3)o2)cc1	-1	i	-3	1	2
COc1ccc(CC(=O)OCC(=O)Nc2cccc(C(C)=O)c2)cc1OC	.	.	0	.	.
CCOC(=O)NC(=O)/C(N=Nc1ccc(C(F)(F)F)cc1)=C(\C)O	0	i	0	4	9.9*
Cc1ccc(S(=O)(=O)NCCC(=O)NC2CCCCCC2)cc1	.	.	-7	.	.
Cn1nnnc1SCc1ccc(CSc2nnnn2C)cc1	1	i	1	2	0
N/C(=N\OC(=O)c1ccco1)c1ccccc1	-2	i	2	1	0
COc1cccc(S(=O)(=O)N(C)C[C@H]2OCc3cnnn3CCCC(=O)N([C@H](C)CO)C[C@@H]2C)c1	.	.	1	.	.
O=[N+]([O-])c1c(Nc2ccccn2)cc(Cl)c2nonc12	-26	i	33*	-3	-1
CC(C)(C)NC(=O)C(Cc1ccccc1)NS(=O)(=O)c1ccc2c(c1)CCC(=O)N2 (stereo not drawn)	1	i	-1	0	3
CCN1CCCc2cc(CN(CCN3CCOCC3)C(=S)Nc3ccc(OC)c(Cl)c3)ccc21	-8	i	-5	-1	10*
CC(=O)OC[C@H]1O[C@H](CCO/N=C(\C)CCN2CCCc3nc(C)c(C)cc32)C=C[C@@H]1OC(C)=O	0	i	.	0	9.6*
COc1ccc(Nc2nnc(-c3ccc(N4CCOCC4)c([N+](=O)[O-])c3)c3ccccc23)cc1	-16	i	-1	82*	1
CCN1C(=O)[C@H]2[C@@H](c3ccc(C)cc3)N3C(=O)N(c4cccc(Br)c4)C(=O)[C@@]3(Cc3ccccc3)[C@H]2C1=O	.	.	13*	.	.
Fc1ccc(NC(=S)Nc2cccnc2)c(F)c1F	-1	i	-1	0	9.5*
O=C(CNC(=O)c1ccco1)OCc1cccc(Cl)c1	-4	i	4	0	9.4*
Cc1ccc(C2=NNC3(CCOC(C)(C)C3)S2)cc1 (stereo not drawn)	1	i	.	-1	-3
CC1CCC2C(=O)N(c3ccccc3OC(=O)c3ccccc3F)C(=O)C2C1 (stereo not drawn)	13	i	4	-1	9.5*
COc1ccc(NC2CCCCC2NS(=O)(=O)c2ccc(C)cc2)cc1 (stereo not drawn)	.	.	21*	.	.
Cc1cc(C)cc(N(CC(=O)NC2CCCC2)C(=O)C2(C)CC(=O)N=C3C=CC=CN32)c1 (stereo not drawn)	0	i	-2	1	11*
C=CCn1c(SCC(=O)NC(=O)Cc2ccccc2)nnc1-c1ccccc1F	.	.	1	.	.
Oc1ccc(/C=N/N2CCN(c3ccccn3)CC2)cc1	-7	i	0	-1	0
CCC(C(=O)Nc1ccccc1Cl)n1nc(C)c2c(C)n(-c3ccccc3)nc2c1=O (stereo not drawn)	.	.	1	.	.
N#Cc1c2ccc(OCC(N)=O)cc2n2ccccc12	0	i	-3	2	1
Cn1c(=O)oc2cc(S(=O)(=O)N3CCOCC3)ccc21	-1	i	-2	1	0
CC1C(=O)Nc2ccc(S(=O)(=O)Nc3ccccc3Br)cc2NC1=O (stereo not drawn)	.	.	-2	.	.
